# In PubChem BioAssay (NCATS):
# Records with an inconclusive call do not appear. Where a call stands in place of a potency, no number is given. Calls of active or inactive are those of the source. Calls come from the whole dose curve; as a rule, active = well fitted curve in the direction sought with a large enough effect; inconclusive = small, poorly fitted or top-dose-only effect, or another doubt; inactive = no such curve, though single readings can be large; an effect the other way counts as inactive or inconclusive.
# Columns and labels:
# [1] = molecular target: Aldehyde dehydrogenase, mitochondrial (Homo sapiens) (UniProt P05091); assay: qHTS for Inhibitors of the Aldehyde Dehydrogenase Family (ALDH2) Primary screen (AID 2061308); note: nearly all actives have a fitted effect of over 55% in size
# [2] = molecular target: Retinaldehyde dehydrogenase 3 (Homo sapiens) (UniProt P47895); assay: qHTS for Inhibitors of the Aldehyde Dehydrogenase Family (ALDH1A3) Primary screen (AID 2061315)
SMILES,Potency [1],Potency [2]
O=C(OCC#CCSc1nnc(-c2cccc3ccccc23)o1)c1ccc(F)cc1,inactive,inactive
O=S(=O)(Nc1ccc2ccccc2c1)c1ccc(NCc2ccc(Br)cc2O)cc1,inactive,inactive
Cc1cc(NC(=O)Nc2nnc(C3CCCCC3)s2)ccc1Cl,inactive,inactive
COCC(=O)NCCc1nc2ccccc2n1CCOc1ccc(C)cc1,inactive,inactive
O=C(CSc1nc(-c2ccc(F)cc2)nc2c1Cc1ccccc1O2)Nc1ccc(F)cc1,inactive,inactive
CCN(CC)CCCC(C)n1c(-c2ccccc2)nc2c(NCCO)nc(C)nc21 (stereo unspecified),inactive,inactive
COc1ccc(C(=O)N(Cc2cccs2)Cc2cccs2)c(O)c1,inactive,inactive
COC(=O)c1ccc(-c2c(NC(C)=O)sc3c2CCNC3)cc1,inactive,inactive
Cc1cccc(-n2cnc3cc(C(=O)N4CCC(c5ccccc5)CC4)ccc32)c1,inactive,inactive
O=[S+]([O-])(Nc1ccccc1)c1ccc(NCc2ccc(Cl)cc2O)cc1,inactive,inactive
Cc1cccc(-c2ccc3ncnc(NCc4cccc(F)c4)c3c2)c1,inactive,inactive
COc1cccc(C2=Nn3c(nnc3-c3cccc(OC)c3)SC2)c1,inactive,inactive
O=S(=O)(c1ccc(F)cc1)N1CCN(S(=O)(=O)c2ccc3c(c2)OCCO3)CC1,inactive,inactive
COc1ccc(NC(=O)c2[nH]c(C)c(C(C)=O)c2C)cc1S(=O)(=O)Nc1cccc(C#N)c1,inactive,inactive
Cc1ccc(S(=O)(=O)Nc2ccncc2C(=O)Nc2nc(-c3ccccc3)cs2)cc1,inactive,inactive
Cc1ccc(S(=O)(=O)Nc2cccc3ccc(C)nc23)cc1,inactive,inactive
CS(=O)(=O)c1ccccc1-c1csc(N2CCC(C(N)=O)CC2)n1,inactive,inactive
Cn1c2cc(B(O)O)sc2c2cnn(Cc3c(F)cccc3F)c(=O)c21,inactive,inactive
Oc1ccc(-c2nn[nH]n2)c2cccnc12,inactive,inactive

SMILES,Potency [1],Potency [2]
COc1cccc(C2c3c(ncn(-c4cccc(C)c4)c3=N)Oc3ccc4ccccc4c32)c1 (stereo unspecified),inactive,inactive
Clc1ccccc1CSc1nc2ncc(Br)cc2[nH]1,inactive,inactive
Cc1nc(NCc2ccccc2)c2nc(-c3ccccc3)n(C(C)CN(C)C)c2n1 (stereo unspecified),inactive,inactive
O=C(Nc1ccc2sccc2c1)Nc1nnc(-c2cccnc2)s1,inactive,inactive
COC(=O)[C@@H]1C2CC3c4[nH]c5ccccc5c4CCN3CC2CC[C@@H]1O (stereo partly specified),inactive,inactive
COc1ccc(OC)c(C2=Nn3c(nnc3-c3ccc(OC)c(OC)c3)SC2)c1,inactive,inactive
FC(F)(F)c1ccc(CNc2nc(-c3ccccc3C(F)(F)F)nc3ccccc23)cc1,inactive,inactive
CN(C)CCOC(C)(c1ccccc1)c1ccc(Cl)cc1 (stereo unspecified),inactive,inactive
C[C@@H]1O[C@@H](O[C@H]2[C@H](O[C@H]3CC[C@@]4(C)C(CC[C@]5(C)C4C=C[C@]46OC[C@@]7(CCC(C)(C)C[C@H]74)[C@@H](O)C[C@]65C)[C@]3(C)CO)O[C@H](CO)[C@@H](O)[C@@H]2O[C@@H]2O[C@H](CO)[C@@H](O[C@@H]3O[C@@H](C)[C@H](O)[C@@H](O)[C@H]3O)[C@H](O)[C@H]2O)[C@H](O)[C@H](O)[C@H]1O (stereo partly specified),inactive,inactive
COc1cccc(C2c3c(ncn(-c4cccc(Br)c4)c3=N)Oc3ccc4ccccc4c32)c1 (stereo unspecified),inactive,inactive
Cc1noc(C)c1-c1ccc2ncnc(NCc3ccccc3F)c2c1,inactive,inactive
O=C1CCCC2=C1C(c1[nH]ncc1Br)N=C(Nc1nc3ccccc3o1)N2 (stereo unspecified),inactive,inactive
Cc1cc2c(s1)c1cnn(Cc3ccc(C(F)(F)F)cc3)c(=O)c1n2C,inactive,inactive
Cc1cc(C)nc(NC(=S)N2CCN(c3ccc(C(F)(F)F)cc3[N+](=O)[O-])CC2)c1,inactive,inactive
COc1cc(OC)c2c(c1)OC(=O)CC2c1ccc2c(c1)OCO2 (stereo unspecified),inactive,inactive
CCOc1ccc(CCNC(=O)c2cc3sccc3n2Cc2ccncc2)cc1OCC,inactive,inactive
CC(=O)c1ccc(-c2csc3ncnc(Sc4nnnn4C)c23)cc1,inactive,inactive
COc1ccc(OC)c(-c2nnc3n2N=C(c2ccccc2OC)CS3)c1,inactive,inactive
Cc1ccc(S(=O)(=O)NC(N)=NCCC[C@@H](N)C(=O)Nc2cc(C(F)(F)F)ccc2Cl)cc1,inactive,inactive
